Experimental data reported in PubChem BioAssay (NCATS).
Results filed as inconclusive are left out. A call without a number means that no potency is given here. Unmarked numbers belong to inactive results. Calls of active or inactive are those of the source. Calls come from the whole dose curve; as a rule, active = well fitted cell-killing curve with a large enough effect; inconclusive = small, poorly fitted or top-dose-only effect; inactive = flat fitted curve, though single readings scatter. Bridge positions count the residues as written; N and C are the ends. Square brackets hold non-standard residues; d marks the D form. Side chains are listed from the residue outwards. Peptide text beside a SMILES is read from it. * marks the point of attachment. Phg(4-OMe) = COc1ccc([C@H](N)C(=O)O)cc1; d(aIle) = CC[C@H](C)[C@@H](N)C(=O)O; d(aThr) = C[C@@H](O)[C@@H](N)C(=O)O; NMeF = CN[C@@H](Cc1ccccc1)C(=O)O; Isobutyryl = CC(C)C(=O)*

assay: KB-3-1 Cancer Cell Toxicity qHTS against the NCATS CANVASS Library (AID 1347366); conditions: KB-3-1 viability, CellTiter-Glo luminescence, 72 h; series mostly up to 46.1 µM; note: nearly all actives have a fitted effect of over 75% in size
Method in brief: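 KB-3-1 cells (500 cells/well) in DMEM + 10% FBS were treated with compounds for 72 hr at 37C, 5% CO2. Viability was read as CellTiter-Glo luminescence after 10 minutes at room temperature.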
Potency is the fitted concentration of half-maximal effect.

Row | SMILES | Potency | activity change, negative = cytotoxicity
1 | Cc1occ2c1C(=O)c1c(cc(O)c(O)c1O)C2=O | inactive | 
2 | CCC(=O)CCCCC[C@@H]1NC(=O)[C@H]2CCCCN2C(=O)[C@H](C(C)C)NC(=O)[C@H](Cc2cn(OC)c3ccccc23)NC1=O | 7.43 µM (active) | 
3 | C/C(=C\[C@H](C)C(=O)CCCC1CC(=O)NC(=O)C1)[C@@H]1OC(=O)/C=C/CC/C=C/[C@H](O)[C@@H](O)[C@@H]1C | 6.62 µM (active) | 
4 | C/C=C(/C)c1c(Cl)c(O)c(C)c2c1Oc1c(Cl)c(O)c(Cl)c(C)c1C(=O)O2 | inactive | 
5 | C=CC(CCCCC)C1C(=O)NC(=O)C1C(=O)C1C(/C=C/C)C=CC2CC(C(=O)O)CC(C)C21 (stereo not given) | inactive | 
6 | C=C1CC[C@@H](O[C@H]2C[C@@](O)([C@H](C)NC(=O)c3[nH]c(C)c(Cl)c3Cl)[C@H](O)[C@@H](C)O2)[C@@H]2C=C[C@H](C)C(/C(O)=C3/C(=O)[C@H](C(C)C)N([C@@H]4O[C@H](C)[C@H](OC(N)=O)[C@H](OC(C)=O)[C@@H]4OC)C3=O)[C@@H]12 (stereo not given in full) | inactive | 
7 | COc1ccc([C@@H]2CC(=O)c3c(cc(O)c(C/C=C(\C)CCC=C(C)C)c3O)O2)cc1 |  | -3.45% [at 9.19 µM]
8 | CC[C@H](C)[C@H]1NC(=O)[C@@H](NC(=O)C(C)C)[C@@H](C)OC(=O)[C@H](COC(=O)CNC(C)=O)NC(=O)[C@@H]([C@@H](C)O)NC(=O)[C@H](Cc2ccccc2)N(C)C(=O)[C@H](c2ccc(OC)cc2)NC1=O (Isobutyryl-T[d(aIle)][Phg(4-OMe)][NMeF][d(aThr)]S([Gly-Ac]); ester 1-C) | inactive | 
9 | C[n+]1cc2cc(C(N)=O)[nH]c3c(=N)c(Cl)c(N)c1c23 | inactive | 
10 | C/C1=C/[C@@H](C)[C@H](O)[C@@H](O)/C=C/CC/C=C/C(=O)O[C@@H]1[C@H](C)C(=O)CCCC1CC(=O)NC(=O)C1 | inactive | 
11 | CC(=O)Oc1cc2c(c(OC(C)=O)c1C1CCc3cc(Cl)c(Cl)n31)C(=O)n1c-2cc(Cl)c1Cl (stereo not given) | 23.5 µM (active) | 
12 | C[C@]12CC[C@]3(C1)[C@H](CC2=O)C[C@@H](OC(=O)c1ccccc1)[C@H]1[C@](C)(C(=O)O)CCC[C@@]13C | 18.7 µM (active) | 
13 | CC(=O)O[C@H]1c2ccccc2-c2c3c(cc4c2[C@@H]1N(C(C)=O)CC4)OCO3 | inactive | 
14 | C=C[C@](Cl)(CBr)CCC=C(C)C | inactive | 
15 | C=C1CC[C@@H](Br)C(C)(C)[C@]12CC=C(C)C(=O)C2 | inactive | 
16 | C[C@H]1C=C[C@H]2CCCC[C@@H]2[C@H]1C(=O)[C@H]1CC2=C(C(=O)O)CCN2C1=O | inactive | 
17 | C/C(=C\[C@H](C)C(=O)/C=C/CC1CC(=O)NC(=O)C1)[C@@H]1OC(=O)/C=C/CC/C=C/C[C@@H](O)[C@@H]1C | 11.8 µM (active) | 
18 | CC(C)[C@]12CC[C@@]3(C)[C@H](C)CC[C@H](O)[C@@]3(CC1)c1cc3c(cc12)[nH]c1ccccc13 | inactive | 
19 | C/C=C1/CN2C3CC1C1C=CC(=O)N4c5ccccc5[C@@]3(C[C@@H]2C2=C[C@H]3C5CC6N(CC[C@@]67c6ccccc6N(C2=O)[C@@H]37)C/C5=C/C)[C@H]14 (stereo not given in full) | 10.5 µM (active) | 
20 | CC(C)=CCC[C@]12c3cc4c(cc3CC[C@@]1(C)[C@H](C)CC[C@@H]2O)[nH]c1ccccc14 | inactive | 
21 | Oc1ccc(C2Oc3cc(O)c4c(c3[C@@H]2c2cc(O)cc(O)c2)[C@H]2C(c3ccc(O)cc3)c3c(O)cc5c(c3[C@H]2C4c2ccc(O)cc2)[C@H](c2cc(O)cc(O)c2)C(c2ccc(O)cc2)O5)cc1 (stereo not given in full) | 13.2 µM (active) | 
22 | COc1cc(O)c(C(=O)[C@@H]2[C@H](CC=C(C)C)C(C)=CC[C@H]2c2ccccc2)c(O)c1 | 20.9 µM (active) | 
23 | COc1cc(/C=C/C(=O)OC[C@@H](Cc2ccc(O)c(OC)c2)[C@@H](COC(=O)/C=C/c2ccc(O)c(OC)c2)Cc2ccc(O)c(OC)c2)ccc1O | 20.9 µM (active) | 
24 | C=CC(CCCCC)C1C(=O)NC(=O)C1C(=O)C1C2C(C)CC(C(=O)O)CC2CC1(O)C(=O)/C=C/C (stereo not given) | inactive | 
25 | C[C@]12CCC[C@](C)(C(=O)O)[C@@H]1CC[C@@]1(C)c3cocc3CC[C@H]21 | inactive | 
26 | COc1c(O)cc2c(c1O)C(=O)c1c(coc1C)C2=O | inactive | 
27 | CC(C)C[C@@H]1c2c(O)c(C=O)c(O)c(C=O)c2O[C@]2(C)C=C[C@@H](C(C)C)C[C@H]12 | inactive | 
28 | COc1cc2c(c(O)c1O)C(=O)c1c(coc1C)C2=O | inactive | 
29 | CO[C@H]1[C@@H](OC(=O)/C(C)=C\[C@@H]2O[C@@H]2[C@H]2O[C@H]2C)[C@H](O)[C@H](OCC23C[C@@H]4[C@H](C)CC[C@H]4C4(C=O)CC2C=C(C(C)C)C34C(=O)O)O[C@@H]1C (stereo not given in full) | inactive | 
30 | C/C=C/C1C=CC2CC(C)CC(C)C2C1C(=O)CC(=O)NC(CO)C/C=C/CCCCC (stereo not given) | inactive | 
